Experimental data taken from PMC5540273 (PLoS ONE, 2017).

What was measured:
Details in all cases: concentration: 1 μM, replicates: in singlicate; n = 1
PAK2 = test system: PAK2
PAK3 = test system: PAK3
PAK4 = test system: PAK4
PAK6 = test system: PAK6
PAK7 = test system: PAK7
PCTK1 = test system: T1, PCTK1
T1 construct: gene CDK16

PCTK2 = test system: T2, PCTK2
T2 construct: gene CDK17

PCTK3 = test system: T3, PCTK3
T3 construct: gene CDK18

PDGFRA = test system: PDGFRA
PDGFRB = test system: PDGFRB
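Note: KINOMEscan kinase panel screen.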

| SMILES | %Inh (PAK2) | %Inh (PAK3) | %Inh (PAK4) | %Inh (PAK6) | %Inh (PAK7) | %Inh (PCTK1) | %Inh (PCTK2) | %Inh (PCTK3) | %Inh (PDGFRA) | %Inh (PDGFRB) |
| --- | --- | --- | --- | --- | --- | --- | --- | --- | --- | --- |
| CCC(=O)c1c(-c2ccccc2)c2cc(Cl)ccc2c(=O)n1Cc1cc(C(=O)NC2CC2)n(C)n1 | 16% | 11% | 0% | 4% | 0% | 1% | 6% | 0% | 15% | 77% |
| COc1cc(Nc2ccnc3ccc(C(F)(F)F)cc23)cc(OC)c1OC [GW577382] | 0% | 31% | 4% | 0% | 7% | 0% | 0% | 7% | 0% | 36% |
| CCC(=O)c1c(-c2ccccc2)c2cc(Cl)ccc2c(=O)n1Cc1cc(S(C)(=O)=O)n(CC(F)F)n1 | 0% | 0% | 0% | 0% | 0% | 0% | 4% | 0% | 0% | 0% |
| Cc1cc(Nc2nc(-c3cccc(C)n3)nc3ccccc23)ccn1 [GW872411] | 15% | 0% | 0% | 0% | 17% | 0% | 0% | 0% | 0% | 0% |
| COc1cccc(C2=C(N(C)c3ccccc3)C(=O)NC2=O)c1 [SB-334865] | 0% | 1% | 0% | 0% | 0% | 0% | 0% | 0% | 0% | 7% |
| O=C(NCCNc1ccnc(Nc2ccc(F)cc2)n1)Nc1ccc2c(c1)OCO2 [GSK1379882] | 0% | 0% | 0% | 12% | 7% | 14% | 0% | 0% | 6% | 53% |
| CCc1nc(-c2cccc(C)c2)c(-c2ccncc2)s1 | 16% | 0% | 15% | 3% | 0% | 0% | 1% | 2% | 0% | 70% |
| COc1ccc(-c2cc3c(C)nc(N)nc3n([C@H]3CC[C@H](O)CC3)c2=O)cn1 | 11% | 0% | 21% | 0% | 0% | 0% | 0% | 0% | 0% | 0% |
| Nc1n[nH]c2ncc(-c3ccccc3)cc12 [SB-517081] | 17% | 0% | 0% | 0% | 0% | 3% | 0% | 31% | 51% | 97.3% |
| CN(C)c1cc(-c2ccc3c(N)n[nH]c3c2)nc(N)n1 [GSK2219329] | 0% | 0% | 0% | 0% | 15% | 0% | 0% | 0% | 0% | 9% |
| CCC(=O)c1c(-c2ccccc2)c2cc(Cl)ccc2c(=O)n1Cc1cc(S(C)(=O)=O)n(CCC(C)(C)O)n1 | 8% | 21% | 6% | 0% | 2% | 29% | 21% | 13% | 0% | 0% |
| COc1cccc(C2=C(Nc3cccc(C(=O)O)c3)C(=O)NC2=O)c1 [SB-390770] | 0% | 25% | 0% | 0% | 0% | 0% | 0% | 0% | 3% | 0% |
| Cn1c(=O)c(F)c(Nc2ccc(I)cc2F)c2c(=O)n(OC[C@H](O)CO)cnc21 | 7% | 1% | 8% | 20% | 0% | 0% | 11% | 5% | 0% | 11% |
| FC(F)(F)c1ccc(-c2ncn(CCCN3CCOCC3)c2-c2ccncc2)cc1 [SB-217780] | 34% | 12% | 21% | 17% | 0% | 10% | 0% | 20% | 34% | 32% |
| Nc1n[nH]c2nnc(-c3ccccc3)c(-c3ccccc3)c12 [GW554060] | 0% | 0% | 0% | 0% | 0% | 0% | 0% | 20% | 0% | 2% |
| Fc1cccc(CSc2nnc(-c3ccc4c(c3)CCO4)o2)c1 | 62% | 19% | 23% | 35% | 5% | 18% | 1% | 0% | 26% | 0% |
| COc1cc2ncn(-c3cc(OCCCc4ccccc4)c(C(N)=O)s3)c2cc1OC [GSK205189] | 26% | 6% | 0% | 0% | 0% | 0% | 0% | 19% | 0% | 25% |
| O=C(Nc1n[nH]c2cc(-c3ccccc3F)ccc12)C1CC1 [SB-733371] | 0% | 0% | 0% | 0% | 9% | 0% | 9% | 0% | 16% | 46% |

| SMILES | %Inh (PAK2) | %Inh (PAK3) | %Inh (PAK4) | %Inh (PAK6) | %Inh (PAK7) | %Inh (PCTK1) | %Inh (PCTK2) | %Inh (PCTK3) | %Inh (PDGFRA) | %Inh (PDGFRB) |
| --- | --- | --- | --- | --- | --- | --- | --- | --- | --- | --- |
| COC(=O)c1c(-c2ccccc2)c2cc(C)ccc2c(=O)n1Cc1ccccc1 | 20% | 1% | 0% | 10% | 0% | 0% | 0% | 0% | 42% | 90% |
| COc1ccc(-n2cnc3c(N)ncnc32)cc1 [SKF-97236] | 0% | 28% | 0% | 16% | 0% | 0% | 0% | 0% | 63% | 95.1% |
| COc1ccc(CNC(=O)NC2CCN(c3ccnc(Nc4ccc(F)cc4)n3)C2)cc1 (centres unmarked) [GSK1379706] | 0% | 0% | 0% | 0% | 3% | 0% | 18% | 39% | 14% | 43% |
| COc1cc(Nc2nccc(N3CCC(NC(=O)C(C)c4ccc(Cl)cc4)C3)n2)cc(OC)c1OC (centres unmarked) [GSK1379757] | 11% | 22% | 0% | 0% | 0% | 0% | 0% | 0% | 0% | 14% |
| CCn1c(-c2ccoc2)nc2cnccc21 [SB-733887] | 19% | 0% | 0% | 0% | 0% | 9% | 0% | 1% | 63% | 9% |
| CCCNC(=O)Nc1ccc(Oc2ncnc3ccn(C)c23)cc1 | 30% | 0% | 0% | 12% | 5% | 15% | 8% | 0% | 54% | 46% |
| O=C1NC(=O)C(c2ccccc2)=C1Nc1cccc(O)c1 [SB-390534] | 16% | 26% | 0% | 0% | 0% | 0% | 6% | 0% | 0% | 0% |
| COc1ccc(-c2coc3ccc(-c4nnc(SCc5cccc(C#N)c5)o4)cc23)cc1 | 34% | 0% | 14% | 19% | 15% | 0% | 0% | 2% | 20% | 10% |
| Cc1ccccc1COc1cc(-n2cnc3cc(Cl)ccc32)sc1C(N)=O [GW813349] | 0% | 0% | 0% | 1% | 0% | 15% | 0% | 0% | 1% | 0% |
| Nc1ncnc2c1ncn2-c1cccc(F)c1 [SKF-97560] | 0% | 0% | 5% | 12% | 3% | 27% | 1% | 10% | 43% | 58% |
| Nc1nc(N)c2nc(-c3ccccc3)[nH]c2n1 [SKF-12778] | 0% | 0% | 13% | 0% | 5% | 5% | 0% | 0% | 0% | 14% |
| O=c1cc(N2CCOCC2)nc2n(Cc3ccc(F)c(Cl)c3)ccn12 [GSK2297099] | 5% | 0% | 0% | 13% | 11% | 6% | 10% | 2% | 7% | 17% |
| COC(=O)c1c(-c2ccccc2)c2cc(Br)ccc2c(=O)n1Cc1ccc(NC(=O)CCC(=O)O)cc1 | 17% | 0% | 2% | 18% | 2% | 15% | 7% | 0% | 16% | 57% |
| CCc1ccc(-c2ccc3c(c2)-c2nn(C)cc2S(=O)(=O)N3C)cc1 | 11% | 0% | 0% | 9% | 0% | 0% | 0% | 0% | 0% | 0% |
| COc1cc2nccc(Nc3cccc(Oc4ccccc4)c3)c2cc1OC.Cl [GW284543] | 0% | 0% | 0% | 0% | 4% | 4% | 0% | 2% | 22% | 26% |
| CCC(=O)c1c(-c2ccccc2)c2cc(Cl)ccc2c(=O)n1Cc1ccc(C(=O)O)cc1 | 0% | 0% | 0% | 0% | 0% | 0% | 0% | 0% | 19% | 58% |
| Cc1cccc(-c2nc(Nc3ccc4c(cnn4C)c3)c3ccccc3n2)n1 [GW876731] | 33% | 0% | 17% | 14% | 0% | 0% | 0% | 11% | 9% | 1% |
